The supplement of paper PMC7156485
± gives the standard deviation of the averaged measurements.

Legend:
Conditions in all cases: concentration: 10 µM; 24 h
HCC1569 [1] = test: cell number relative to DMSO (% of DMSO); higher = more cells (less growth inhibition / toxicity)
Summary of the method: (§1)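 Compounds were applied at 10 µM for 24 h at 37 °C, in triplicate, to HCC1569 and TDF cells. The cells were then fixed and stained for H1.0, and nuclei were counterstained with DAPI. Nuclear H1.0 intensity or cell number is reported relative to the plate control as a percent, taking the median of replicates. Smoothing for positional effects was applied to HCC1569 values only.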

TDF [2] = test: as above
Summary of the method: as §1

TDF [3] = test: H1.0 immunofluorescence intensity relative to DMSO (% of DMSO); higher = stronger H1.0 induction, active = 120 or more
Summary of the method: as §1

HCC1569 [4] = test: H1.0 immunofluorescence intensity relative to DMSO (% of DMSO); higher = stronger H1.0 induction, active = 140 or more
Summary of the method: as §1
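For H1.0 immunofluorescence intensity relative to DMSO in this document: TDF is a line of transformed human dermal fibroblasts of mesenchymal origin.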
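For cell number relative to DMSO in this document: TDF denotes transformed human dermal fibroblasts of mesenchymal origin.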

Compound | cell number (HCC1569 [1]) | cell number (TDF [2]) | H1.0 immunofluorescence intensity (TDF [3]) | H1.0 immunofluorescence intensity (HCC1569 [4])
CCCCCC(CC(=O)NO)C(=O)NC(C(=O)N1CCCC1CO)C(C)C (stereo unspecified) [Actinonin] | 101 | 89 | 108 (inactive) | 111 (inactive)
COc1nccc(-c2c(-c3ccc(F)cc3)ncn2C2CCNCC2)n1 | 93.7 | 104 | 84.3 (inactive) | 99.5 (inactive)
NC1CONC1=O [L-Cycloserine] | 102 ± 2.4 | 102 ± 2.1 | 94.5 (inactive) | 84.8 (inactive)
Cc1cc(C(C)(C)C)c(O)c(C)c1CC1=NCCN1.Cl [Oxymetazoline hydrochloride] | 104 | 107 | 93.9 (inactive) | 94.9 (inactive)
COc1ccc(-c2cc(=S)ss2)cc1 [Anethole trithione] | 93.6 | 104 | 98.2 (inactive) | 103 (inactive)
Cc1c(Cl)cccc1Nc1ccccc1C(=O)O [Tolfenamic acid] | 105 | 105 | 104 (inactive) | 95 (inactive)
O=C1C(SCCO)=C(SCCO)C(=O)c2ccccc21 [2,3-bis[(2-hydroxyethyl)sulfanyl]naphthoquinone] | 36.5 | 84.6 | 103 (inactive) | 446 (active)
CC1OC(Oc2c(-c3cc(O)c(O)c(O)c3)oc3cc(O)cc(O)c3c2=O)C(O)C(O)C1O (stereo unspecified) [Myricitrin] | 103 | 101 | 94.8 (inactive) | 83.5 (inactive)
CCOC(=O)c1csc(Nc2ccc(Cl)cc2)n1 [ethyl 2-(4-chloroanilino)-1,3-thiazole-4-carboxylate] | 97 | 99.4 | 99.7 (inactive) | 113 (inactive)
CCCCOc1ccc(-c2cncc(C(=O)NCc3cccnc3N3CCOCC3)c2)cc1Cl | 86.9 | 104 | 98.3 (inactive) | 150 (active)
COc1ccc(S(=O)(=O)N2CCC[C@H]2C(=O)Nc2cc(C)cc(C)c2)cc1 | 101 | 113 | 95.5 (inactive) | 102 (inactive)
Cc1cc2cc3c(C)cc(=O)oc3c(C)c2o1 [4,5',8-Trimethylpsoralen] | 97.9 | 102 | 97.2 (inactive) | 87.5 (inactive)
CC(=O)OC1C(C)OC(Oc2c(-c3ccc(O)cc3)oc3cc(O)cc(O)c3c2=O)C(O)C1OC(C)=O (stereo unspecified) [RSK Inhibitor, SL0101] | 97.7 | 92.8 | 102 (inactive) | 107 (inactive)
CC(=O)N[C@@H](CS)C(=O)O [N-Acetyl-L-Cysteine] | 98.1 | 115 | 109 (inactive) | 118 (inactive)
CC(C)c1[nH]n(-c2c(Cl)cccc2Cl)c2nc(Cc3ccc(OCCO)cc3)nc(=O)c1-2 [Cdk/Crk Inhibitor] | 55 | 26.7 | 131 (active) | 143 (active)
NC(=O)N1c2ccccc2CC(=O)c2ccccc21 [Oxcarbazepine] | 103 | 108 | 93.7 (inactive) | 110 (inactive)
O=c1c(O)c(-c2ccccc2)oc2cc(O)cc(O)c12 [Galangine] | 98.1 | 91.3 | 101 (inactive) | 100 (inactive)
O=c1ccc2ccc(O)c(O)c2o1 [Daphnetin] | 106 | 87.6 | 100 (inactive) | 95.2 (inactive)
O=C(O)CCCC=CCC1C(O)CC(O)C1C=CC(O)COc1cccc(Cl)c1.[Na] (stereo unspecified) | 99.8 | 98.7 | 96.8 (inactive) | 92.6 (inactive)
N#CC(=Cc1ccc(O)cc1)C(N)=C(C#N)C#N | 99 | 96.7 | 95.4 (inactive) | 110 (inactive)
O.O.O=c1c(O)c(-c2ccc(O)c(O)c2)oc2cc(O)cc(O)c12 [Quercetin dihydrate] | 88.6 | 98.7 | 90.2 (inactive) | 134 (inactive)
CCCCCCCCCCC1=C(C)C(=O)C(OC)=C(OC)C1=O [Decylubiquinone] | 101 | 89.2 | 94.8 (inactive) | 91.8 (inactive)
COc1ccc(-c2cc(=O)c3c(O)c(OC)c(OC)cc3o2)cc1O | 68.2 | 80.2 | 102 (inactive) | 139 (inactive)
C[N+](C)(C)CCCCCC[N+](C)(C)C.[Br-].[Br-] [Hexamethonium bromide] | 104 | 103 | 98.5 (inactive) | 102 (inactive)
